# Entries with a potency or affinity are not part of this list. The source made the active and inactive calls. The rule behind the calls is not given here.
# Assay: host cell cytotoxicity of antiviral hits, dose response, cytotoxicity control for West Nile virus antiviral project, secondary assay (AID 1650)
# Settings: Mammalian host cell viability, cytotoxicity counter-screen; series mostly up to 10 µM
row,Compound,outcome
1,CN1CCCC(CC2Oc3ccccc3Sc3ccccc32)C1 (stereo not given),inactive
2,CCCC1(c2ccccc2)NC(=O)N(CC(=O)Nc2sc(-c3ccccc3)cc2C(=O)OCC)C1=O (stereo not given),inactive
3,Cc1cc(OCc2cc(C(=O)NCCN3CCCCC3CO)no2)cc(C)c1Cl (stereo not given),inactive
4,Cn1c(N)c(C(=O)CSc2nc3ccccc3c(=O)n2CCCN2CCOCC2)c(=O)n(C)c1=O,inactive
5,COc1ccc(C2c3[nH]c4ccccc4c3CCN2C(=O)c2ccccc2C(C)=O)c(F)c1 (stereo not given),inactive
6,CCOc1ccc(NC(=O)c2c(NC(=O)CN3CCN(C)CC3)sc3c2CCC3)cc1,inactive
7,CCN(CC)S(=O)(=O)c1ccc(NC(=O)Cn2cnc3ccccc3c2=O)cc1,inactive
8,Cn1c(N/N=C/c2c[nH]c3ccccc23)nc2ccccc21,inactive
9,CC1CCN(CCc2nc3cc(NC(=O)COc4ccc(Cl)cc4)ccc3n2C)CC1,inactive
10,Cc1c(/C=N/NC(=O)C(C)(C)Oc2ccc(Cl)cc2)cnn1C,inactive
11,COc1ccccc1CN1CCC(CNS(=O)(=O)c2cc(-c3onc(C)c3C)ccc2OC)CC1,inactive
12,Cc1nc([N+](=O)[O-])c(Br)n1CC(=O)c1ccc(Cl)cc1,inactive
13,CCOC(=O)c1cn(CC(=O)Nc2ccc(C(C)C)cc2)nn1,inactive
14,O=C(c1ccc2c(=O)n(Cc3ccc4c(c3)OCO4)c(=O)[nH]c2c1)N1CCN(c2ccccc2)CC1,inactive
15,COC(=O)C1(O)CC(C(C)C)=NN1C(=O)c1ccc(Cl)cc1 (stereo not given),inactive
16,O=C(NCCCn1ccnc1)c1cc2nc(-c3ccc(Br)cc3)cc(C(F)(F)F)n2n1,inactive
17,Cc1c(Cc2ccccc2)c(NCCN(C)C)n2c(nc3ccccc32)c1C#N,inactive
18,O=C(CCC1CCCC1)N=C1SC2CS(=O)(=O)CC2N1Cc1ccccc1 (stereo not given),inactive
19,O=C(CCN1C(=O)/C(=C/c2ccccc2F)SC1=S)NCCc1ccc(O)cc1,inactive
20,Cc1cc(N2CCCC2)nc2ccc(NC(=S)NCCCN3CCC(C)CC3)cc12,inactive

row,Compound,outcome
1,CCN(CC)CCOC(=O)c1ccc(NC(=O)CCCN2C(=O)S/C(=C/c3ccc(OC)cc3)C2=S)cc1,inactive
2,COc1cc2cc(CN(CCc3ccccc3C)C(=S)NCCCN(C)C)c(=O)[nH]c2cc1OC,inactive
3,CCOC(=O)c1c(CN2CCN(CCO)CC2)n(-c2ccccc2)c2cc(Br)c(O)cc12,inactive
4,CCOC(=O)c1cnc2ccc(OC)cc2c1Nc1ccc(N2CCN(C)CC2)cc1,inactive
5,COc1ccc(S(=O)(=O)NC2CCCC2)c(Cl)c1Cl,inactive
6,CCN(CC)CCCNc1nc(-c2ccccc2)nc2ccccc12,inactive
7,COc1cc2c(O)c3c(c(-c4ccc5c(c4)OCO5)c2cc1OC)C(=O)OC3,inactive
8,COCCN1CCCC(CNCc2cn(C)nc2-c2ccc(Oc3ccccc3)cc2)C1 (stereo not given),inactive
9,CN1CCN(c2ccc(NC(=O)c3ccc(-c4cccc([N+](=O)[O-])c4)o3)cc2)CC1,inactive
10,Cc1cccc(/C=C2/Sc3ccc(C(=O)NCCCN4CCOCC4)cc3NC2=O)c1,inactive
11,CCN(CC)CCNC(=O)c1ccc(NC(=O)c2cccc(S(=O)(=O)N3c4ccccc4CC3C)c2)cc1 (stereo not given),inactive
12,CCN(CC)CCCC(C)NC(=O)c1c(NC(=O)c2ccccc2)sc2c1CCCC2 (stereo not given),inactive
13,Cc1ccc(CN(Cc2cc3cccc(C)c3[nH]c2=O)C(=S)NCCCN(C)C)cc1,inactive
14,CCCCCCCCCc1nc2sc3c(c2c(=O)n1NC(=O)c1ccc([N+](=O)[O-])cc1)CC(C)(C)OC3,inactive
15,Cc1ccc(OCC(O)Cn2c(=N)n(CCN3CCCCC3)c3ccccc32)cc1 (stereo not given),inactive
16,COc1ccc(C2c3ccc4ccccc4c3Oc3ncn(CCO)c(=N)c32)cc1OC (stereo not given),inactive
17,Cc1ccc(-n2c(SCC(=O)Nc3ccc(N4CCOCC4)cc3)nc3ccccc3c2=O)cc1,inactive
18,Cc1nn(Cc2ccc(Cl)cc2)c(C)c1NC(=O)CSc1nc2c(c(C(F)(F)F)n1)CCc1ccccc1-2,inactive
19,CCN1CCN(CCCNC(=O)C2CCCN(c3nc4c(C)cc(C)cc4s3)C2)CC1 (stereo not given),inactive
20,CC1CCN(c2nc3ccc(C(=O)NCCCN4CCCCC4)cc3s2)CC1,inactive

# Source: PubChem BioAssay AID1650 (Southern Research Specialized Biocontainment Screening …, 2009)
